Reference: PubChem BioAssay (EPA / NIEHS)
The source made the active and inactive calls. The calls were made as follows: active = hit-call score of the fitted dose curve at least 0.9, where 1 is the maximum; inactive = score below 0.9.

Tests used:
[1] = APR_HepG2_CellLoss_72hr: Apredica 72-hour HepG2 Assay for Cell Loss (AID 2282915); details: high-content imaging
Procedure, shortened: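 Cell number comes from Hoechst 33342-labelled nuclei, imaged at 20x after 3.7% formaldehyde fixation. Dosing was 0.39–200 uM, ten concentrations in duplicate, 0.5% DMSO final, for 72 h. Bidirectional fit relative to DMSO baseline.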

[2] = APR_HepG2_P-H2AX_72hr: Apredica 72-hour HepG2 Assay for H2AX Phosphorylation (AID 2282916); details: imaging, actives raise or lower the signal;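 also: phospho-histone H2A.x immunostain intensity per cell marking DNA damage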
Procedure, shortened: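 Human hepatoma HepG2 cells are dosed across ten concentrations (0.39 to 200 uM, 0.5% v/v DMSO) and incubated 72 hr. Phospho-histone H2A.x is then detected by antibody staining alongside c-Jun and Hoechst, and quantified by automated fluorescence imaging.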

[3] = APR_HepG2_MitoMembPot_72hr: Apredica 72-hour HepG2 Assay for Mitochondrial Membrane Potential (AID 2282917); details: imaging, actives raise or lower the signal
Procedure, shortened: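 Membrane potential read by MitoTracker Red CMXRos (250 nM, 30 min, pre-fixation) fluorescence imaging of HepG2 after 72 hr exposure. Ten concentrations, 0.39–200 uM, duplicate wells, 0.5% DMSO; fitted in both directions against DMSO baseline.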

[4] = APR_HepG2_MitoticArrest_72hr: Apredica 72-hour HepG2 Assay for Mitotic Arrest (AID 2282918); details: high-content imaging, actives raise or lower the signal
Procedure, shortened: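 HepG2, 72 hr exposure, 0.39–200 uM in duplicate, 0.5% v/v DMSO final. Formaldehyde-fixed, Triton-permeabilized, anti-phospho-histone H3/FITC plus Hoechst. ArrayScan imaging at 20x; curves fit bidirectionally against DMSO baseline.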

[5] = APR_HepG2_MicrotubuleCSK_72hr: Apredica 72-hour HepG2 Assay for Microtubule CSK Stabilty (AID 2282919); details: HepG2 microtubule cytoskeleton, high-content imaging, actives raise or lower the signal
Procedure, shortened: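 High-content imaging of alpha-tubulin staining in fixed HepG2 cells after 72 hr treatment with ten concentrations from 0.39 to 200 uM (0.5% DMSO). Fitting was bidirectional against DMSO; taxol served as positive control.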

[6] = APR_HepG2_P-H2AX_24hr: Apredica 24-hour HepG2 Assay for H2AX Phosphorylation (AID 2282920); details: high-content imaging, actives raise or lower the signal
Procedure, shortened: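 HCS fluorescence imaging of phospho-H2A.x immunostain (with Hoechst 33342 nuclear counterstain) in HepG2 after 24 hr compound exposure; 10 concentrations, 0.39–200 uM, duplicate wells, 0.5% v/v DMSO. Gain or loss of signal fitted relative to DMSO baseline.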

[7] = APR_HepG2_StressKinase_72hr: Apredica 72-hour HepG2 Assay for Stress Kinase (AID 2282921); details: HepG2 stress kinase (phospho-c-Jun) imaging, actives raise or lower the signal
Procedure, shortened: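 After a 72 h compound treatment spanning 0.39 to 200 uM, formaldehyde-fixed cells are labelled for phosphorylated c-Jun and nuclei, imaged by automated fluorescence microscopy, and activity is fitted in both directions relative to DMSO controls.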

[8] = APR_HepG2_StressKinase_24hr: Apredica 24-hour HepG2 Assay for Stress Kinase (AID 2282922); details: HepG2 stress kinase (phospho-c-Jun) imaging, actives raise or lower the signal
Procedure, shortened: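 High-content imaging of phospho-c-Jun immunofluorescence in fixed, permeabilized HepG2 cells after 24 h dosing. Ten concentrations, 0.39 to 200 uM, run in duplicate at 0.5% v/v DMSO; gain or loss of signal versus DMSO.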

[9] = APR_HepG2_MitoMass_72hr: Apredica 72-hour HepG2 Assay for Mitochondrial Mass (AID 2282924); details: high-content imaging, actives raise or lower the signal;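 also: MitoTracker Red CMXRos stain intensity per cell imaged as mitochondrial mass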
Procedure, shortened: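 Readout is imaged MitoTracker Red (250 nM, 30 min, pre-fixation) signal, fitted bidirectionally against DMSO baseline. Human HepG2 liver cells received compound 0.39–200 uM in duplicate for 72 hr, final DMSO 0.5%.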

[10] = APR_HepG2_p53Act_72hr: Apredica 72-hour HepG2 Assay for p53 Activation (AID 2282923); details: high-content imaging, actives raise or lower the signal;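 also: average cellular p53 protein immunofluorescence intensity in HepG2 cells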
Procedure, shortened: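 Imaging-based endpoint: after 72 hr compound exposure (up to 200 uM, 0.5% DMSO), fixed and permeabilized monolayers were labelled with anti-p53 antibody and imaged; signal change in either direction was fitted relative to DMSO controls.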

SMILES	outcome [1]	outcome [2]	outcome [3]	outcome [4]	outcome [5]	outcome [6]	outcome [7]	outcome [8]	outcome [9]	AC50 [1]	AC50 [2]	AC50 [5]	outcome [10]	AC50 [9]	AC50 [4]	AC50 [6]	AC50 [3]	AC50 [7]	AC50 [10]
CCNC(=O)NC(=O)C(C#N)=NOC	inactive	inactive	inactive	inactive	inactive	inactive	inactive	inactive	inactive										
N#Cc1c[nH]cc1-c1cccc2c1OC(F)(F)O2			inactive	inactive		inactive	inactive	inactive		13 µM (active)	16.1 µM (active)	19.3 µM (active)	inactive	3.5 µM (active)					
Cc1cnc(C2=NC(C)(C(C)C)C(=O)N2)c(C(=O)O)c1 (centres undefined)	inactive	inactive	inactive	inactive	inactive	inactive	inactive	inactive	inactive				inactive						
O=C(Nc1ccccc1-c1ccc(Cl)cc1)c1cccnc1Cl	inactive	inactive	inactive	inactive	inactive	inactive	inactive	inactive	inactive				inactive						
CS(=O)(=O)c1cc(C(F)(F)F)ccc1C(=O)c1cnoc1C1CC1	inactive	inactive	inactive	inactive	inactive	inactive	inactive	inactive	inactive				inactive						
COCc1cnc(C2=NC(C)(C(C)C)C(=O)N2)c(C(=O)O)c1 (centres undefined)	inactive	inactive	inactive	inactive	inactive	inactive	inactive	inactive	inactive										
COCC(=O)N(c1c(C)cccc1C)C(C)C(=O)OC (centres undefined)	inactive	inactive	inactive	inactive	inactive	inactive	inactive	inactive	inactive				inactive						
CC(C)Nc1nc(Cl)nc(NC(C)C)n1	inactive	inactive	inactive	inactive	inactive	inactive	inactive	inactive	inactive				inactive						
CCNP(=S)(OC)O/C(C)=C/C(=O)OC(C)C (centres undefined)	inactive	inactive	inactive	inactive	inactive	inactive	inactive	inactive	inactive				inactive						
CCCCC(C#N)(Cn1cncn1)c1ccc(Cl)cc1 (centres undefined)		inactive	inactive	inactive	inactive	inactive	inactive	inactive	inactive	103 µM (active)			inactive						
CC1(C)CCC(=Cc2ccc(Cl)cc2)C1(O)Cn1cncn1 (centres undefined)	inactive	inactive	inactive	inactive	inactive	inactive	inactive	inactive	inactive				inactive						
CC(C)Oc1cccc(NC(=O)c2ccccc2C(F)(F)F)c1		inactive	inactive	inactive		inactive	inactive	inactive	inactive	131 µM (active)		100 µM (active)	inactive						
C=C(C)CN(CC)c1c([N+](=O)[O-])cc(C(F)(F)F)cc1[N+](=O)[O-]		inactive	inactive	inactive		inactive	inactive	inactive	inactive	105 µM (active)		135 µM (active)	inactive						
COc1ccc(-c2ccccc2)cc1NNC(=O)OC(C)C	inactive	inactive		inactive	inactive	inactive	inactive	inactive	inactive				inactive						
CCC(C)n1c(=O)[nH]c(C)c(Br)c1=O (centres undefined)	inactive	inactive		inactive	inactive	inactive	inactive	inactive	inactive				inactive						
COCC(C)N(C(=O)CCl)c1c(C)csc1C (centres undefined)		inactive	inactive				inactive	inactive	inactive	51.5 µM (active)		105 µM (active)	inactive		103 µM (active)	86.4 µM (active)			
CO/N=C(/C1=NOCCO1)c1ccccc1Oc1ncnc(Oc2ccccc2Cl)c1F		inactive		inactive		inactive	inactive	inactive	inactive	6.52 µM (active)		7.25 µM (active)	inactive				12.7 µM (active)		

SMILES	outcome [1]	outcome [2]	outcome [3]	outcome [4]	outcome [5]	outcome [6]	outcome [7]	outcome [8]	outcome [9]	AC50 [1]	AC50 [2]	AC50 [5]	outcome [10]	AC50 [9]	AC50 [4]	AC50 [6]	AC50 [3]	AC50 [7]	AC50 [10]
CNC(=O)N(C)c1nnc(C(C)(C)C)s1	inactive	inactive	inactive	inactive	inactive	inactive	inactive	inactive	inactive				inactive						
O=c1n(Cl)c(=O)n(Cl)c(=O)n1Cl	inactive	inactive		inactive	inactive	inactive	inactive	inactive	inactive				inactive						
O=P(O)(O)CCCl	inactive	inactive	inactive	inactive	inactive	inactive	inactive	inactive	inactive				inactive						
CCN(CC)C(=O)C(C)Oc1cccc2ccccc12 (centres undefined)		inactive	inactive	inactive	inactive	inactive	inactive	inactive	inactive	77.6 µM (active)			inactive						
CN=C=S		inactive	inactive	inactive	inactive	inactive	inactive	inactive	inactive	49.2 µM (active)			inactive						
CC(C)N1C(=O)N(c2ccccc2)CSC1=NC(C)(C)C		inactive	inactive	inactive			inactive	inactive	inactive	42.5 µM (active)		32.6 µM (active)	inactive			111 µM (active)			
CC1(C)C(C=C(Cl)Cl)C1C(=O)OC(C#N)c1cccc(Oc2ccccc2)c1 (centres undefined)	inactive	inactive	inactive	inactive	inactive	inactive	inactive	inactive	inactive				inactive						
CCCC(=NOCC)C1=C(O)CC(CC(C)SCC)CC1=O (centres undefined)	inactive	inactive	inactive	inactive	inactive	inactive	inactive	inactive	inactive				inactive						
CC1(C)C(C(=O)OC(C#N)c2cccc(Oc3ccccc3)c2)C1(C)C (centres undefined)		inactive	inactive	inactive		inactive	inactive	inactive	inactive	70.3 µM (active)		100 µM (active)	inactive						
CCCCC(O)(Cn1cncn1)c1ccc(Cl)cc1Cl (centres undefined)		inactive	inactive	inactive	inactive			inactive	inactive	74.4 µM (active)						109 µM (active)		122 µM (active)	120 µM (active)
CC(C)NC(=O)N1CC(=O)N(c2cc(Cl)cc(Cl)c2)C1=O	inactive	inactive	inactive	inactive	inactive	inactive	inactive	inactive	inactive				inactive						
COP(=S)(OC)SCn1nnc2ccccc2c1=O		inactive	inactive	inactive	inactive	inactive	inactive	inactive	inactive	100 µM (active)			inactive						
CN/C(=N\[N+](=O)[O-])NCc1cnc(Cl)s1	inactive	inactive		inactive	inactive	inactive	inactive	inactive	inactive				inactive						
COC(=O)NS(=O)(=O)c1ccc(N)cc1	inactive	inactive	inactive	inactive	inactive	inactive	inactive	inactive	inactive				inactive						
CCCN(CC)CC1COC2(CCC(C(C)(C)C)CC2)O1 (centres undefined)			inactive			inactive	inactive	inactive	inactive	69.3 µM (active)	80.6 µM (active)	62.5 µM (active)	inactive		70.2 µM (active)				
COC(=O)N(C(=O)N1CO[C@@]2(C(=O)OC)Cc3cc(Cl)ccc3C2=N1)c1ccc(OC(F)(F)F)cc1	inactive	inactive	inactive	inactive	inactive	inactive	inactive	inactive	inactive				inactive						
Cc1ccc(N=CN(C)C=Nc2ccc(C)cc2C)c(C)c1	inactive	inactive	inactive				inactive	inactive	inactive			163 µM (active)	inactive		82.4 µM (active)	154 µM (active)			
